Source: PubChem BioAssay (National Center for Advancing Translational Sciences (NCATS))
Compounds with a hit are over-represented: about 21% of the library has one in this group of screens.
HCMV antiviral: human cytomegalovirus inhibition; actives 4.5% (n = 410,000); HFF cells, HCMV-luciferase reporter, 72 h; active compounds read low; activity change, negative = inhibition, % at 57.5 µM; in the data active = activity change below about -60%; inconclusive = no clear call, values can overlap the other calls; inactive = above about -39%; note: % is set by controls: 0 for no effect and ±100 for the full control effect
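Compounds were evaluated in HFFs infected with an HCMV luciferase reporter virus (MOI 1 PFU/cell). Luciferase in lysates collected 72 h post infection served as the replication measure.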
Pf growth 48h: P. falciparum growth inhibition at 48 hours (one generation); P. falciparum luciferase growth in erythrocytes, 48 h; AID 504832; Potency, µM (doses to about 28.7 µM), inactives show at the highest dose activity change, negative = inhibition, usual class: inhibitors; actives 5.9% (n = 310,000); note: potency is the fitted concentration of half-maximal effect; % is set by controls: 0 for no effect and ±100 for the full control effect
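Compounds are pin-transferred into medium, infected erythrocytes (2% hematocrit, 0.1% parasitemia final) are added, and plates sit one parasite generation at 37 C in 5% CO2. Detection reagent is then added and luminescence measured.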
Pf growth 96h: inhibits malaria parasite growth, 96 h; actives 6.9% (n = 320,000); Potency, µM (top dose mostly 28.7 µM), for inactives: at the top dose activity change, negative = inhibition, actives largely listed as inhibitors; P. falciparum luciferase reporter growth, 96 h; AID 504834; note: potency is the fitted concentration of half-maximal effect; % is set by controls: 0 for no effect and ±100 for the full control effect
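P. falciparum expressing integrated firefly luciferase grown in erythrocytes (2% hematocrit, 0.05% parasitemia final) with compounds for 96 hours at 37 C, 5% CO2. Growth inhibition read as loss of luminescence after adding luciferase detection reagent.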
Shiga toxin inh: blocks Shiga toxin action in Vero cells | AID 2315 | inhibition, % at 38.7 µM | actives 9.2% (n = 290,000) | Vero cells, Shiga toxin protein synthesis inhibition reporter; in the data active = inhibition mostly above about 28%, no sharp cut-off; inactive = mostly below about 43%; note: 0% is about no effect
HCV inhibitor: HCV inhibition. Huh7.5.1 HCVcc-Cre infection, luciferase reporter, 44 h. Potency, µM (titrated, usually from 41.8 µM), without a hit: at the highest dose activity change, negative = inhibition, actives largely listed as inhibitors. actives 3.4% (n = 340,000). AID 651820; note: potency is the fitted concentration of half-maximal effect; % is set by controls: 0 for no effect and ±100 for the full control effect
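A cell-based infection assay in which seeded cells (1,000 per well) receive test compound after 4 h, are inoculated with HCVcc-Cre at approximately 0.5 moi, and are incubated 44 h before luminescence detection.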
Cycloheximide cs: counter-screen hit for Shiga toxin inhibitors, cycloheximide; max response, %; cell reporter, cycloheximide protein synthesis inhibition counterscreen; actives 12% (n = 300,000); in the data active = max response mostly above about 13%, no sharp cut-off; inactive = mostly below about 14%; note: read at 38.3 µM for the half of the compounds with a filed dose; 0% is about no effect
Numbers without * were called inactive; ? = inconclusive; · = no result shown. Unless noted, calls come from the whole dose curve; as a rule, active = well fitted inhibition curve with a large enough effect; inconclusive = small, poorly fitted or top-dose-only effect, or another doubt; inactive = no such curve, though single readings can be large or run the other way.

SMILES	HCMV antiviral	Pf growth 48h	Pf growth 96h	Shiga toxin inh	HCV inhibitor	Cycloheximide cs
CNC(=O)c1sc(-c2cccs2)nc1C	5	24%	54%	34	7%	36*
O=C(CCCn1c(SCC(=O)Nc2ccccc2C(F)(F)F)nc2ccccc2c1=O)NCC1CCCO1 (stereo not drawn)	0	-5%	?	-16	1%	-1
S=C(c1ccc(-c2ccc(Cl)cc2Cl)o1)N1CCCC1	?	?	?	22	-9%	18*
CCOc1ccccc1-n1c(SCC(=O)NC2CCCC2)nnc1-c1ccoc1C	-37	?	?	1	?	-2
CCN(CC)CCCNc1oc(/C=C/c2ccccc2)nc1C#N	-29	2%	1%	24	?	22*
COc1ccc(CCNC(=O)c2cc(-c3cc(C)cc(C)c3O)n[nH]2)cc1OC	?	?	?	10	?	2
CN(CC(=O)N1CCN(Cc2ccccc2)CC1)S(=O)(=O)c1ccc(F)cc1	48	4%	12µM*	2	-10%	1
CC(C)(C)c1ccc(NC(=O)CSc2nnc(-c3n[nH]c4ccccc34)o2)cc1	-28	80%	11%	37*	-22%	26
Fc1ccc(-n2nnc(-c3ccccc3Cl)n2)cc1	-29	16%	?	-9	13%	2
Cc1ccc(/C=N/NC(=O)Cc2c(F)cccc2Cl)s1	-28	-15%	294%	79*	-20%	54*
CSc1ccccc1OCc1cc(C(=O)N2CCc3[nH]cnc3C2c2ccccn2)no1 (stereo not drawn)	-60*	?	-17%	12	-17%	4
Cc1ccc([N+](=O)[O-])cc1S(=O)(=O)N(C)C	·	·	·	-1	·	-1
CCCCOc1ccc(CCC(=O)N/N=C/c2ccco2)cc1	19	?	-22%	11	-18%	12*
CC(=O)OCCN1C(=O)c2c(C)nc3ccc(S(=O)(=O)N4CCOCC4)cc3c2C1=O	·	·	·	-2	·	-2
Cc1ccc(NC(=O)c2cnccn2)cc1C	106	156%	-14%	·	6%	34*
Cc1cccc(-n2ncc3c(Nc4ccc(C)c(Cl)c4)ncnc32)c1	-31	·	·	·	·	·
CC(=O)O/N=C1\C(=O)N(Cc2ccc(C)cc2)c2ccccc21	-27	?	?	16	-6%	7
CC(C)CN(C(=O)CSc1nc2ccccc2[nH]1)c1c(N)n(Cc2ccccc2)c(=O)[nH]c1=O	-18	·	·	·	·	·
O=C(CNCC1CCCO1)Nc1ccc([N+](=O)[O-])cc1C(=O)Nc1ccccc1F (stereo not drawn)	0	?	5.9µM*	-2	-10%	-1
O=C(Cn1c(-c2cccs2)cc2ccccc21)N1CCN(c2ccc(F)cc2)CC1	9	·	·	·	·	·
COc1cccc2[nH]c3c(N4CCCCC4)ncnc3c12	56	?	23%	67	-2%	45*
Cc1[nH]nc2c1C(c1ccc(OC(=O)c3ccco3)cc1)C(C#N)=C(N)O2 (stereo not drawn)	-15	3%	-80%	-11	7%	-2
Cc1ccc2nc(N3C(=O)C(O)=C(C(=O)c4ccc(C)o4)C3c3ccco3)sc2c1 (stereo not drawn)	22	52%	6.7µM*	·	33%	·
CCOC(=O)Cc1csc(N/N=C/c2ccc(Cl)cc2)n1	-23	101%	103%	53*	-12%	31*
Cc1cccc(C2c3[nH]c4ccccc4c3CCN2C(=O)c2cc(CC(C)C)nc(C)n2)n1 (stereo not drawn)	-8	12µM*	?	-5	7%	-2
COC(=O)c1ccc(CSc2nc3ccc(Cl)cc3[nH]2)o1	6	·	26%	-6	21%	-2
